ROMK primary: human ROMK K+ channel modulation, primary screen. P48048. Tet-inducible ROMK, thallium flux fluorescence; actives lie on both sides. B-score at 10 µM. hit rate 2% among 130,000;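 active = signal ratio slope over the read window, or its plate-corrected B-score, at least 3 SD from the plate mean, either direction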;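 also: B-score of the F/F0 ratio slope over 7 to 12 s after thallium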
Target sequence (P48048 whole entry, looked up): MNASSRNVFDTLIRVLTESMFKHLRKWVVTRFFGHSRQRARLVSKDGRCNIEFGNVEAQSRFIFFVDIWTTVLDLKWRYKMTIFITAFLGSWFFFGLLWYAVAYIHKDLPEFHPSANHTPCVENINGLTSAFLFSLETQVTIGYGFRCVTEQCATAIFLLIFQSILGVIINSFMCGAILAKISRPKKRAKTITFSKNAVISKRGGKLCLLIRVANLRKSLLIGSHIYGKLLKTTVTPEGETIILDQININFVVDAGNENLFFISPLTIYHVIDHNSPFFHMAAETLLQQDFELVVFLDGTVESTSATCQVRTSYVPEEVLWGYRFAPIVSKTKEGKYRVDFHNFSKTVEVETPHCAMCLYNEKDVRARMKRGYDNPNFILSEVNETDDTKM
S1P3 antagonist: S1P3 (human) receptor antagonism | Q99500 | CHO S1P3 NFAT-BLA reporter, FRET fluorescence, antagonist mode | inhibition, % at 4.98 µM | hit rate 0.27% among 170,000 | AID 485;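 active = inhibition above the plate cutoff, the mean inhibition of test wells on that plate plus 3 SD, cut at about 28% in these data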;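 also: cells challenged with S1P at its EC80 of 0.8 µM; blue over green emission ratio from cleaved BLA substrate after 4 h stimulation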
S1P4 ag: agonists of human S1P4 receptor | O95977 | S1P4-expressing cell line, agonist reporter assay | activation, % at 4.98 µM | hit rate 0.35% among 220,000; in the data active = activation above about 11%
KCC2 mod: modulates chloride dependent transport by human KCC2. KCC2 cells, thallium flux FluoZin-2 fluorescence. B-score of Tl+ flux slope (higher = more flux/activation; lower = inhibition) at 10 µM. hit rate 2.2% among 190,000. AID 1456;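 active = thallium flux slope and its plate-corrected score both differing from the plate sample mean at a set confidence after two filtering rounds, in either direction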;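 also: slope of fluorescence scaled to starting intensity during 10 to 20 s after thallium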
S1P4 antagonist: antagonists of human S1P4 receptor. O95977. S1P4-expressing cells, antagonist mode, reporter read-out. inhibition, % at 4.98 µM. hit rate 0.26% among 220,000. AID 1510; in the data active = inhibition above about 29%
RAM network inh: yeast RAM network inhibition. S. cerevisiae dse1pr::URA3 reporter, 5-FOA growth OD615, 2 d; analog-sensitive cbk1-as2 kinase mutant strain. inhibition, % at 50 µM. hit rate 1.8% among 190,000. AID 868;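 active = inhibition above a set limit, 3 SD over mean compound inhibition, cut at about 8.4% in these data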;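 also: inhibition rescues growth on 5-FOA so higher OD means more RAM inhibition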
Numbers stand for hits; i = inactive; nt = no result shown. Rows were chosen to be rich in hits. Some 5.1% of all compounds tested hit in one or more screens of this group.

SMILES	ROMK primary	S1P3 antagonist	S1P4 ag	KCC2 mod	S1P4 antagonist	RAM network inh
CCOC(=O)Cn1cc(C#N)c2cccc(CC)c21	i	i	i	i	i	i
Cc1ccc(-n2c(SCC(=O)N3CCOCC3)nnc2-c2ccncc2)cc1C	nt	i	i	nt	i	nt
COc1ccc2[nH]c(=O)c(CN(Cc3ccco3)Cc3nnnn3Cc3ccccc3)cc2c1	nt	i	i	i	i	9.7
O=C(Nc1cccc(F)c1)c1ccc(CSc2ccccc2)o1	i	i	i	i	i	i
CC12CCC(C(=O)N(CSC(=S)N/N=C\c3ccccc3)C1=O)C2(C)C (centres undefined)	nt	nt	i	23	i	i
CN1CCN(C(=O)C2=C[C@@H](C3CCCCC3)C[C@@H](OCCCCO)O2)CC1	nt	i	i	i	i	i
CCOc1ccc(NC(=O)Cn2nnc(-c3ccccc3NC(=O)c3cccs3)n2)cc1	i	nt	i	i	i	8.4
Cn1c(=O)c2cc(S(=O)(=O)NCCC(=O)N3CC=C(c4ccccc4)CC3)ccc2n(C)c1=O	nt	i	i	i	i	i
CSCCC(=O)N1C(C)CCCC1C(=O)O (centres undefined)	nt	nt	i	i	i	i
COc1ccc(/C=N/N(C(C)=O)c2nc(-c3ccc(C)cc3)cs2)cc1	nt	nt	i	i	i	9.3
O=C(CCn1c(=O)oc2ccccc21)NCCN1CCc2ccccc2C1	nt	i	i	i	i	i
COc1ccccc1NC(=S)N1CCN(c2nc(-c3ccccc3)cs2)CC1	i	i	i	i	i	i
C=CCOC(=O)C1=C(C)NC(SCC(N)=O)=C(C#N)C1c1ccc(C)cc1 (centres undefined)	nt	i	i	i	i	nt
COc1ncccc1-c1nnn(-c2ccc(Cl)c(Cl)c2)n1	nt	i	i	i	i	8.8
O=C(Cc1cccs1)Nc1ccon1	nt	94	i	i	i	i
O=C(Nc1nnc(-c2ccncc2)o1)c1ccccc1	i	i	i	i	i	i
Cn1c(Sc2ccc(Br)cc2)c(C=O)c2ccccc21	nt	nt	i	nt	i	10
COC(=O)c1c(NS(=O)(=O)c2ccc(C)cc2)sc2c1CCC(C)C2 (centres undefined)	nt	nt	i	16	i	i
COc1ccc2[nH]c(=O)c(CN(Cc3ccc(C)cc3)Cc3nnnn3CC3CCCO3)cc2c1 (centres undefined)	nt	i	i	i	i	i
Cc1nc(C(N)=O)nc2ccccc12	nt	i	i	i	i	nt
CCCC(=O)NC(=S)Nc1nc(-c2ccc(OC)cc2)cs1	i	i	i	i	i	10
Cc1cccc(CCNC(=O)CN(C)S(=O)(=O)c2ccc3c(c2)c(=O)n(C)c(=O)n3C)c1	nt	i	i	i	i	i
CCOCCCNC(=O)c1c[nH]c2c(CC)cccc2c1=O	i	i	i	i	i	i
Cc1ccc(NC(=O)C2CC(=O)N(Cc3ccco3)C2)cc1 (centres undefined)	i	i	i	i	i	nt
CCOC(=O)C1=C(O)/C(=C/c2ccc(OCC(=O)O)c(OCC)c2)SC1=Nc1ccc(OC)cc1	i	i	i	i	i	9.4
SMILES	ROMK primary	S1P3 antagonist	S1P4 ag	KCC2 mod	S1P4 antagonist	RAM network inh
CSc1ccccc1NC(=O)C1CC(c2ccccc2O)=NO1 (centres undefined)	i	82.2	i	i	i	i
Cc1cc(Nc2ccccc2)n(-c2nc3ccccc3[nH]2)n1	nt	i	i	3.33	i	i
Brc1cccc(CNc2nc3ccccc3n2CCN2CCOCC2)c1	i	i	i	i	i	i
O=C(Nc1cccc(Cl)c1)Nc1ccccc1-n1ccnc1	i	i	i	nt	i	i
Cc1ccc(-c2nc(Nc3cccc(C)c3)sc2CC(=O)O)cc1	nt	i	i	-4.2	i	i
COc1cccc(C(=O)/C=C/Nc2ccc(S(=O)(=O)Nc3onc(C)c3C)cc2)c1	nt	i	i	i	i	8.9
C=CCNC(=S)Nc1sc2c(c1C(=O)OCC)CC(C(C)C)OC2 (centres undefined)	nt	nt	i	31.9	i	i
Cc1ccc(-n2nnnc2SCc2nnc(-c3ccccc3Br)o2)c(C)c1	i	i	i	i	i	11
O=C(NCc1ccccc1)c1cccc(COc2cccc(Cl)c2)c1	nt	nt	i	i	i	9.2
COC(=O)CCCC(=O)N1CCCC(CNS(=O)(=O)c2ccc(OC)cc2)C1 (centres undefined)	i	i	i	i	i	i
CN(C)S(=O)(=O)c1cccc(NC(=S)Nc2ccc(Cl)cc2Cl)c1	i	nt	i	5.45	i	i
Cc1ccc(C)c(N(C)C(=O)c2cc3c(=O)[nH]c4ccc(C)cc4c3s2)c1	i	i	i	i	i	nt
O=C(Nc1cccc(Cl)c1Cl)c1cc(S(=O)(=O)NCCc2ccccc2)ccc1F	i	i	i	i	i	9.4
CC1(C)NC(=O)N(CCCCOc2ccc(Cl)cc2)C1=O	i	nt	i	nt	i	i
Cc1oncc1-c1csc(-c2ccccc2)n1	i	i	i	i	i	i
Fc1ccc(CCNC(=S)Nc2ccc(F)c(Cl)c2)cc1	i	i	i	i	i	i
COC(C[C@H]1O[C@H]1C(=O)COCc1ccccc1)OC	nt	nt	nt	i	nt	nt
Cc1cc(S(=O)(=O)Nc2ccc3ccccc3c2)c(C)s1	i	nt	i	nt	i	9.2
O=C(N1CCCCC1)N1CCN(S(=O)(=O)c2ccc(Cl)cc2)CC1	i	i	i	i	i	i
O=C(Nc1nnc(-c2ccc(F)cc2)o1)c1cc(Cl)sc1Cl	3.17	i	i	53.7	i	i
COc1cc(OC)cc(-n2nnnc2SCC(=O)N2CCCc3ccccc32)c1	i	i	i	i	i	8.9
COc1ccc2c(CC(=O)Nc3ccc(OC)c(NS(=O)(=O)c4ccc(F)cc4)c3)coc2c1	nt	81	i	i	i	i
CN(Cc1ccccc1)C(=S)NC(=O)c1ccc(-c2ccccc2)cc1	nt	i	i	28.8	i	i
CC(C)OC(=O)c1c(NS(=O)(=O)c2ccccc2)sc2c1CCCC2	i	nt	i	23	i	i
CC(Oc1ccc(Cl)cc1Cl)C(=O)NNC(=O)C(=O)N1CCCCC1 (centres undefined)	i	i	i	i	i	i
SMILES	ROMK primary	S1P3 antagonist	S1P4 ag	KCC2 mod	S1P4 antagonist	RAM network inh
CC(C)NC(=S)NC(=O)c1ccc(Cl)cc1Cl	nt	i	i	29	i	i
CSc1ccc(/C=N/n2c(Cc3ccc(Br)cc3)n[nH]c2=S)cc1	i	i	i	i	i	10.0
CN(C1CCCC1)C1CCN(C(=S)Nc2cc(F)cc(F)c2)CC1	nt	i	i	i	i	i
CN(C)CCCNS(=O)(=O)c1ccc(Oc2ncc(C(F)(F)F)cc2Cl)cc1	nt	nt	i	nt	i	i
O=C(Nc1cccc(Cl)c1)Nc1csc([N+](=O)[O-])c1	nt	i	i	i	i	nt
CCc1sc(C(=O)Nc2cccc(C(C)=O)c2)cc1C	nt	i	i	i	i	i
